In PubChem BioAssay (EPA / NIEHS) one finds outcome and AC50 data, which are given here for 10 molecules.

“And” between values parts separate entries of the source, which are not always exact repeats. Equal entries are not always repeated. Some compounds were tested as several samples or in several runs, with calls that do not always agree. The source made the active and inactive calls. How the source made its calls: active means hit-call score of the fitted dose curve at least 0.9, where 1 is the maximum; inactive means score below 0.9.

Experiment [1] addresses Nuclear respiratory factor 1 (Homo sapiens) (UniProt Q16656). Briefly: ATG_NRF1_CIS: Attagene CIS-FACTORIAL HepG2 Assay for human Nuclear Respiratory Factor 1 (NRF1) Orphan Gene (AID 2282987). The conditions noted are these: HepG2 NRF1 cis-element reporter, Attagene multiplex; actives raise or lower the signal. In short, it runs like this:
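HepG2 cells transiently transfected with multiple reporter transcription units under cis-regulatory promoter control, so endogenous transcription-factor activity is read. After 24 h compound exposure, reporter mRNA quantified by RT-PCR, fluorescent labelling, HpaI digestion and capillary electrophoresis; bidirectional fitting versus DMSO.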

Experiment [2] is described as follows: ATG_NFI_CIS: Attagene CIS-FACTORIAL HepG2 Assay for human Nuclear Factor I (NFI) (AID 2282989). The conditions noted are these: HepG2 cis-regulatory reporter, NFI response element transcription; actives raise or lower the signal. Put shortly:
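HepG2, transient MRTU, 24 h exposure; RNA→cDNA→PCR→FAM label→HpaI→CE fluorescence. Bidirectional fit, DMSO = baseline.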

Experiment [3] in a line: ATG_NRF2_ARE_CIS: Attagene CIS-FACTORIAL HepG2 Assay for human Nuclear Factor Erythroid 2 Related Factor 2 (NFR2) response to Antioxidant Response Elements (ARE) (AID 2282992).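 On AC50: reporter mRNA level measured by RT-PCR and capillary electrophoresis fluorescence.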 The conditions noted are these: HepG2 Attagene ARE/NRF2 reporter, transcription factor activity; actives raise or lower the signal. Put shortly: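 Transient MRTU transfection of HepG2; 24 h compound exposure; TriZol RNA, RT with oligo(dT), PCR, 6-FAM primer extension, HpaI cut, CE. Bidirectional fit vs DMSO.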

Experiment [4] is described as follows: ATG_Oct_MLP_CIS: Attagene CIS-FACTORIAL HepG2 Assay for human Octamer-Binding Transcription Factor (Oct) (AID 2282993). The note with it: HepG2 Attagene cis-factorial Oct reporter, mRNA; actives raise or lower the signal. Put shortly:
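Multiplexed cis-reporter assay in human liver HepG2 cells, 24 h incubation. Reporter RNA amplified and labelled, then resolved by capillary electrophoresis; DMSO serves as negative control and baseline.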

Experiment [5] deals with Cellular tumor antigen p53 (Homo sapiens) (UniProt P04637). Briefly: ATG_p53_CIS: Attagene CIS-FACTORIAL HepG2 Assay for human p53 Transcription Factor (AID 2282994). The conditions noted are these: HepG2 p53 cis-element reporter, Attagene mRNA; actives raise or lower the signal. In short, it runs like this:
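HepG2, transient MRTU transfection (cis promoter elements, endogenous TFs); 24 h dosing; RNA isolation, RT-PCR, 6-FAM primer extension, HpaI digest, CE fluorescence; bidirectional fit vs DMSO.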

Experiment [6] can be described thus: BSK_3C_TissueFactor: BioMAP Diversity Plus: 3C Assay for Tissue Factor Biomarker Activity (AID 2282997). The conditions noted are these: BioMAP 3C HUVEC, tissue factor biomarker readout; actives raise or lower the signal. Put shortly:
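Primary human umbilical vein endothelial cells in the 3C system were exposed to test chemical for 24 h, then Tissue Factor measured by ELISA. Activity was fitted bidirectionally against DMSO as negative control and baseline.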

Experiment [7] is described as follows: BSK_3C_uPAR: BioMAP Diversity Plus: 3C Assay for Urokinase-type plasminogen activator receptor (uPAR) Biomarker Activity (AID 2282998). The conditions noted are these: BioMAP 3C HUVEC, uPAR biomarker ELISA; actives raise or lower the signal. In short, it runs like this:
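Dose primary human umbilical vein endothelial cells, incubate 24 h, measure cell-surface uPAR by ELISA, then fit the signal in both directions against the DMSO negative control.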

Experiment [8] can be described thus: BSK_3C_VCAM1: BioMAP Diversity Plus: 3C Assay for Vascular cell adhesion molecule 1 (VCAM1) Biomarker Activity (AID 2282999). The note with it: BioMAP 3C HUVEC, VCAM1 ELISA, cytokine-stimulated; actives raise or lower the signal. Put shortly:
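Human umbilical vein endothelial cells were dosed with compound for 24 h, after which cell-surface VCAM-1 was quantified by ELISA. Bidirectional curve fitting used DMSO as negative control and activity baseline.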
For orientation: In an ELISA, binding on a coated surface is turned into a signal by an enzyme label.

A short description of experiment [9]: ATG_NF_kB_CIS: Attagene CIS-FACTORIAL HepG2 Assay for human Nuclear Factor Kappa B (NF-kB) (AID 2282991). The note with it: HepG2 Attagene cis-factorial NF-kB reporter mRNA; actives raise or lower the signal. Put shortly:
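HepG2 cells transiently transfected with multiplexed cis-element reporter units measuring endogenous transcription factor activity; reporter mRNA read 24 h after dosing by RT-PCR, fluorescent labelling, HpaI digestion and capillary electrophoresis. Bidirectional fit against DMSO baseline.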

Nuclear respiratory factor 1 (Homo sapiens), sequence (Q16656 whole entry, looked up): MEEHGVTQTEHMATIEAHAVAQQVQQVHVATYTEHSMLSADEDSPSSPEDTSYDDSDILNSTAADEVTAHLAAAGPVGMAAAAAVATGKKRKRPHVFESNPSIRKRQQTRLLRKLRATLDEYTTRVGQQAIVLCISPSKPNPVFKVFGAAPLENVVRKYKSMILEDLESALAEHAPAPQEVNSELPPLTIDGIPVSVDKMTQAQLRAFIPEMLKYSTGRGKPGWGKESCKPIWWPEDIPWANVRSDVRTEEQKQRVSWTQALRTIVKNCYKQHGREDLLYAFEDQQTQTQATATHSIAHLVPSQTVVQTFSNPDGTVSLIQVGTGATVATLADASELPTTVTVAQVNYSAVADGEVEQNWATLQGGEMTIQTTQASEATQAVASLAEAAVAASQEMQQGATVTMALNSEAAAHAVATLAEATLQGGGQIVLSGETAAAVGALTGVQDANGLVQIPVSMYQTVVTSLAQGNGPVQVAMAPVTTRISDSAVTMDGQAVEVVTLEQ
Cellular tumor antigen p53 (Homo sapiens), sequence (P04637 whole entry, looked up): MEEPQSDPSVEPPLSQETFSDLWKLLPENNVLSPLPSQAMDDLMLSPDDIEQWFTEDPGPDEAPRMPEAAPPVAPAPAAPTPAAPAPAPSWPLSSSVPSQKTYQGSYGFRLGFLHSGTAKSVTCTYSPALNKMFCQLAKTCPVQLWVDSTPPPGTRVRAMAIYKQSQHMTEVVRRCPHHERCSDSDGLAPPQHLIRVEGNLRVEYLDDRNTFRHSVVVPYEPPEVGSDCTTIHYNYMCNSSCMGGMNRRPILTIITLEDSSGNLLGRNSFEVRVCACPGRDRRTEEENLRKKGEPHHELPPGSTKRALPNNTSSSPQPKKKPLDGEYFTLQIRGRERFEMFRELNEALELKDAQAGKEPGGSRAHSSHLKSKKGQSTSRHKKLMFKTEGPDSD

Take `OCC(F)(F)C(F)(F)C(F)(F)C(F)F`: the call in experiment [1], in experiment [2], in experiment [3], in experiment [4], in experiment [5] and in [6] was inactive. Further, the outcome in [7] and in [8] was inactive.

On to `CO[Si](OC)(c1ccccc1)c1ccccc1`, for which the molecule was called inactive in [1], in [2], in experiment [9], in [3], in experiment [4] and in experiment [5]. In [6], the outcome was inactive. For the same molecule, the AC50 – broadly, the midpoint of the concentration-response curve, whichever way the signal moves – in experiment [7] was 34.8 µM (active); in experiment [8], 36.7 µM (active).

With `CNC(=S)NC`, the outcome in [1], in experiment [2], in experiment [3], in [4] and in experiment [5] was inactive.

For `O=C(Cl)C(F)(F)C(F)(F)C(F)(F)C(F)(F)C(F)(F)C(F)(F)C(F)(F)C(F)(F)F`, the outcome in experiment [1], in experiment [2], in [6], in experiment [7] and in [8] was inactive. Moreover, the half-maximal activity concentration (AC50) is 15.8 µM (active) in [3]; 47.1 µM (active) in experiment [4]; 54.3 µM (active) in experiment [5]; 53.4 µM (active) in [6]; 30 µM (active) and 46 µM (active) in experiment [7].

For `O=S(=O)(OCCOC(F)(F)F)C(F)(F)F`, the molecule was classed as inactive in [1], in experiment [2], in experiment [9], in experiment [3], in experiment [4] and in experiment [5]. The result in [6], in experiment [7] and in experiment [8] was inactive.

For the molecule `CN(C)Cc1ccccc1O`, the result in experiment [1], in experiment [2], in [3] and in experiment [5] was inactive. The concentration at half-maximal activity (AC50) in experiment [4] is 179 µM (active).

In the case of `Cc1ccc(S(=O)(=O)NCl)cc1`, the outcome in experiment [1], in [2], in experiment [3], in experiment [4] and in [5] was inactive.

With `FC(F)(F)C(F)(F)CNCC(F)(F)C(F)(F)F`, the molecule was classed as inactive in [1], in [2], in experiment [9], in [3], in experiment [4] and in [5]. The outcome in experiment [6], in [7] and in [8] was inactive.

For the molecule `FC(F)(F)C(F)(F)C(F)(F)CI`, the outcome in [1], in experiment [2], in experiment [9], in experiment [3], in experiment [4] and in [5] was inactive. The outcome in [6], in [7] and in [8] was inactive.

Consider `CCC(=O)OCCc1ccccc1`, for which the outcome in [1], in experiment [2], in [9], in experiment [3], in experiment [4] and in experiment [5] was inactive.
